HCV inh – qHTS Assay for Inhibitors of Hepatitis C Virus (HCV); Huh7.5.1 HCVcc-Cre infection, luciferase reporter, 44 h; Potency, µM (titrated, usually from 41.8 µM), for inactives: top-dose activity change, negative = inhibition, most hits filed as inhibitors; 3.4% of 340,000 active; AID 651820, 2012; note: % is set by controls: 0 for no effect and ±100 for the full control effect
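Antiviral activity was scored by luciferase reporter output from cells infected with HCVcc-Cre (~0.5 moi) in presence of compound, 44 h infection period, cells seeded 1,000/well 4 h prior.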
NS1 inh – qHTS Assay for Inhibitors of Influenza NS1 Protein Function; Potency, µM (doses to about 46.1 µM), inactives show at the highest dose activity, positive = more growth; 0.4% of 270,000 active; calls by dose curve; note: actives are rising curves; nearly all actives have a fitted effect of over 50% in size
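Compounds were scored for reversing the slow growth caused by influenza A NS1 in S. cerevisiae, measured by optical density at 600 nm. Assay medium contained 2% galactose at pH 6.0; NS1-free yeast of the same strain were the positive control.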
VACV mCherry inh – qHTS for Stage-Specific Inhibitors of Vaccinia Orthopoxvirus: mCherry Reporter Primary qHTS; Vaccinia virus mCherry reporter infection, fluorescence; Potency, µM (highest dose often 36.5 µM), without a hit: top-dose activity change, negative = inhibition, most hits filed as inhibitors; 0.63% of 310,000 active; AID 720579, 2013; calls by dose curve; tested in A549 cells; note: % is set by controls: 0 for no effect and ±100 for the full control effect; nearly all actives have a fitted effect of over 35% in size
Pf growth 96h – Primary qHTS for delayed death inhibitors of the malarial parasite plastid, 96 hour incubation | P. falciparum luciferase reporter growth, 96 h | Potency, µM (doses to about 28.7 µM), for the others: at the top dose activity change, negative = inhibition, most hits filed as inhibitors | 6.9% of 320,000 active | AID 504834, 2011; note: % is set by controls: 0 for no effect and ±100 for the full control effect
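Plates of compound plus infected erythrocytes (2% hematocrit, 0.05% parasitemia final) incubate 96 hours, 37 C, 5% CO2. Detection reagent added; reduced luminescence from the parasites' luciferase reporter flags inhibition.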
Vaccinia Venus – qHTS for Stage-Specific Inhibitors of Vaccinia Orthopoxvirus: Venus Reporter Primary qHTS; Vaccinia virus Venus reporter expression, fluorescence; Potency, µM (doses to about 36.5 µM), inactives show at the top dose activity change, negative = inhibition, actives largely listed as inhibitors; 0.46% of 330,000 active; AID 720580, 2013; calls by dose curve; tested in A549 cells; note: % is set by controls: 0 for no effect and ±100 for the full control effect; nearly all actives have a fitted effect of over 30% in size
Pf growth 48h – Primary qHTS for delayed death inhibitors of the malarial parasite plastid, 48 hour incubation. P. falciparum luciferase growth in erythrocytes, 48 h. Potency, µM (top dose mostly 28.7 µM), without a hit: top-dose activity change, negative = inhibition, actives largely listed as inhibitors. 5.9% of 310,000 active. AID 504832, 2011; note: % is set by controls: 0 for no effect and ±100 for the full control effect
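Erythrocytes infected with P. falciparum carrying an integrated firefly luciferase reporter (2% hematocrit, 0.1% parasitemia final) were exposed to compounds in RPMI 1640 with 0.5% Albumax at 37 C, 5% CO2. Growth inhibition was scored as reduced luminescence.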
HCV confirm – qHTS Assay for Inhibitors of Hepatitis C Virus (HCV): Confirmation Assay for Cherry-picked Compounds. shares compounds with HCV inh. HCVcc-Cre infectious virus cell assay, luciferase, inhibition. Potency, µM (highest dose often 41.8 µM), for inactives: at the highest dose activity, negative = inhibition, hits mostly inhibitors. 78% of 640 active; note: nearly all actives have a fitted effect of over 80% in size
HCV host tox – qHTS Assay for Inhibitors of Hepatitis C Virus (HCV): Cytotoxicity Counterscreen for Cherry-picked Compounds. shares compounds with HCV inh. HCV host cell line cytotoxicity counterscreen. Potency, µM (highest dose often 41.8 µM), without a hit: at the top dose activity change, negative = cytotoxicity, actives largely listed as inhibitors. 22% of 640 active. AID 720576, 2013;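 note: 44 h compound exposure; % is set by controls: 0 for no effect and ±100 for the full control effect; nearly all actives have a fitted effect of over 55% in size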
* = called active by the depositor; i = inactive; ? = inconclusive; nt = no result shown; [ ] = remark or other dose. Compounds with a hit are over-represented: about 11% of the library has one in this group of screens. Unless noted, calls come from the whole dose curve; as a rule, active = well fitted curve in the direction sought with a large enough effect; inconclusive = small, poorly fitted or top-dose-only effect, or another doubt; inactive = no such curve, though single readings can be large; an effect the other way counts as inactive or inconclusive. Potency is the fitted concentration of half-maximal effect.

SMILES	HCV inh	NS1 inh	VACV mCherry inh	Pf growth 96h	Vaccinia Venus	Pf growth 48h	HCV confirm	HCV host tox
NS(=O)(=O)c1ccc(CCNc2nc3c(-c4cccc(F)c4)nnn3c3ccccc23)cc1	1.4µM*	0%	-13%	-12%	1%	-14%	7µM*	-16%
COCCn1nnnc1C(c1cccc(C(F)(F)F)c1)N1CCOCC1 (stereo unspecified)	32%	10%	-9%	?	-4%	-16%	nt	nt
COc1cccc(-c2cc(NC=O)c3ncc(-c4ccc(F)c(Cl)c4)n3c2)c1	nt	nt	4%	nt	5%	nt	nt	nt
Cc1ccccc1-c1cnn(-c2cccc([N+](=O)[O-])c2)c1N	-18%	-7%	-20%	22%	-11%	33%	nt	nt
COc1cc(C(=O)Nc2cccc(NC(=O)c3cccs3)c2)cc(OC)c1OC	?	-5%	nt	40%	nt	?	13µM*	72%
O=C1Nc2cc(C(=O)N3CCc4ccccc4C3)ccc2S/C1=C\c1ccccc1	16%	25%	-25%	19%	-14%	11%	nt	nt
C=CCNC(=O)c1ccc(Cn2c(=S)[nH]c3cc4c(cc3c2=O)OCO4)cc1	?	23%	nt	143%	nt	9%	2.5µM*	21%
Cc1ccc(Cn2ncc3c(N4CCN(CCc5ccccc5)CC4)ncnc32)cc1	5µM*	-2%	-25%	?	-15%	6.6µM*	11µM*	25µM*
C=C1C(=O)O[C@@]23[C@H]1CC[C@@H](C)[C@@H]2CC[C@@]1(C)O[C@@H]31	2.8µM*	nt	?	nt	?	nt	?	-12%
COc1ccc(C(=O)NCCC2=CCCCC2)cc1S(=O)(=O)N1CCOCC1	-7%	nt	-3%	?	-11%	?	nt	nt
O=C(NC1(C(F)(F)F)Oc2ccccc2O1)N1CCC2(CC1)OCCO2	?	-4%	?	?	-21%	-15%	?	?
O=C(c1cnccn1)N(Cc1cccs1)C1(C(=O)NC2CCCC2)CCCCC1	4%	0%	-4%	?	4%	?	nt	nt
O=C(C1=C[C@H](c2ccccc2)C[C@H](OCc2ccc(CO)cc2)O1)N1CCN(Cc2ccccc2)CC1	-10%	-7%	-6%	?	-30%	?	nt	nt
CC(C)(O)C#Cc1ccc([C@@H]2C[C@H]3CN(c4ccccc4)C(=O)[C@]34CCCN24)s1	?	4%	?	-3%	?	?	7µM*	-83%
O=C1C(Cl)=C(NC(=O)c2ccccc2)C(=O)C(Cl)=C1NC(=O)c1ccccc1	?	-64%	?	?	?	nt	nt	nt
Cc1ccc(C(=O)Nc2ccccc2N2CCCCC2)cc1[N+](=O)[O-]	2.2µM*	nt	i	?	-7%	-18%	16µM*	28µM*
COCCNC(=S)N1CCN(c2nc(-c3ccc(F)cc3)cs2)CC1	?	20%	nt	?	nt	-17%	nt	nt
COc1cccc(-c2nnc3sc(-c4ccc(Cl)cc4)nn23)c1	nt	1%	nt	-10%	nt	6%	nt	nt
O=C(COc1ccccc1F)Nc1nnc(-c2ccncc2)s1	-5%	-4%	nt	7%	nt	nt	nt	nt
COc1ccccc1CNC(=O)Cc1csc(NC(=O)Nc2ccccc2OC)n1	?	nt	-10%	13µM*	-23%	?	18µM*	51%
Cc1ccccc1NC(=O)CN1CCc2ccccc2C1	6%	-2%	i	-11%	-4%	2%	nt	nt
Cc1ccc(-n2c(SCC(=O)Nc3ccc(N4CCOCC4)cc3)nc3ccccc3c2=O)cc1	?	2%	-8%	9%	0%	?	?	15%
NS(=O)(=O)c1ccc(N=Nc2ccc(O)c3ncccc23)cc1	3.5µM*	27%	?	?	10µM*	2.6µM*	7.9µM*	8.9µM*
CC(C)(C)n1nnnc1C(c1ccc(Cl)cc1)N(Cc1cccnc1)Cc1ccco1 (stereo unspecified)	?	-28%	-18%[1.46 µM]	24%	?	?	nt	nt
O=c1oc(-c2ccccc2F)nc2scc(-c3ccccc3)c12	-4%	3%	i	?	-1%	48%	nt	nt
SMILES	HCV inh	NS1 inh	VACV mCherry inh	Pf growth 96h	Vaccinia Venus	Pf growth 48h	HCV confirm	HCV host tox
COc1ccc(S(=O)(=O)Nc2cccc(-c3ccc(N4CCCCCC4)nn3)c2)c(OC)c1	3.5µM*	-25%	-21%	?	-16%	-4%	20µM*	-15%
CCOC(=O)N1CCN(CC(O)COc2ccccc2C(C)(C)C)CC1 (stereo unspecified)	26%	-6%	-3%	18%	-16%	-3%	nt	nt
COc1ccc(N2CCN(CCCNC(=O)C3CCC(CNc4nc(=S)[nH]c5ccccc45)CC3)CC2)cc1 (stereo unspecified)	2.5µM*	nt	-5%	-27%	-9%	?	6.3µM*	22µM*
COc1ccc2c(c1)sc(N)[n+]2Cc1cc(C)cc2cccnc12	8.9µM*	-12%	?	?	?	9.3µM*	16µM*	?
CCOC(=O)C1CCCN(S(=O)(=O)c2ccc(S(=O)(=O)N(CC)CC)cc2)C1 (stereo unspecified)	0.89µM*	-3%	i	0%	-25%	-24%	0.7µM*	1.8µM*
O=C(c1ccc(COc2ccc(F)cc2)o1)n1cccn1	19%	-33%	i	0%	-11%	51%	nt	nt
O=C(O)c1ccc(Cn2nnc3sc4c(c3c2=O)CCCC4)cc1	12%	nt	-6%	-10%	1%	58%	nt	nt
COc1ccc(OC)c2nc(-c3ccc4c(c3)OCO4)ccc12	4.5µM*	-36%	?	422%	-20%	nt	8.9µM*	24%
COc1ccc(C2N3CC4(C)CN2CC(C)(C3)C4=O)cc1OC (stereo unspecified)	-4%	2%	-6%	8%	-1%	nt	nt	nt
CCOC(=O)c1cccc(NC(=O)c2cc3sccc3n2C)c1	3.2µM*	2%	nt	nt	nt	116%	25µM*	-29%
CCOC(=O)CSc1nc(C)c2cc(OC)ccc2n1	-4%	-17%	-15%	nt	-14%	4%	nt	nt
COc1ccc(CCn2c(SCC(=O)Nc3cc(C)on3)nc3ccsc3c2=O)cc1OC	?	?	nt	nt	nt	8.3µM*	?	25%
CC(=O)Nc1ccc(C(=O)OCC(=O)c2ccc(F)cc2)cc1	18%	25%	i	-8%	-16%	104%	nt	nt
CCCOc1ccc(/C(O)=C2/C(=O)C(=O)N(CCCOC)C2c2cccnc2)cc1 (stereo unspecified)	8%	14%	-1%	34%	-1%	-11%	nt	nt

Source: PubChem (National Center for Advancing Translational Sciences (NCATS))
